The values below come from PubChem BioAssay AID684 (PCMD, 2007).

In all, about 62,000 compounds went through this assay and about 95 (0.2%) were called active. The list comes from a sample in which actives are over-represented; it also holds similar structures and randomly drawn compounds. Values without a mark were called inactive. Cut-off read from the data, not from the text of the source: active = inhibition above about 20% (passing the limit was not always enough); inactive = the rest.

The target in the experiment is Coagulation factor XII (Homo sapiens) (UniProt P00748). The experiment in a line: blockers of FXIIa protease activity – biochemical, pooled compound mixtures, fluorogenic substrate, primary screen (AID 684).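 Note: 0% = enzyme without compound and 100% = no enzyme blank.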 Conditions: purified FXIIa, at 5 µM, hits give high values.
Chain of Coagulation factor XII (Homo sapiens) (P00748 20-372 limits assumed): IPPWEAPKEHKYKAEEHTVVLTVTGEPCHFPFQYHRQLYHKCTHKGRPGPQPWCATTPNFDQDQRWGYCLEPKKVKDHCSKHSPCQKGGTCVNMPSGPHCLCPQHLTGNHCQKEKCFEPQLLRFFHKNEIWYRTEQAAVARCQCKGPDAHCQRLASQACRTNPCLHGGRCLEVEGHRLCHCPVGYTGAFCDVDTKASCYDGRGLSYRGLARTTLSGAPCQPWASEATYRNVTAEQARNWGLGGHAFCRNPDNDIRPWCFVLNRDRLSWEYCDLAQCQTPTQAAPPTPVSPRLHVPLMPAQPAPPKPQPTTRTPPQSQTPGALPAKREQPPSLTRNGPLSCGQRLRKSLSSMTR
Chain of Coagulation factor XII (Homo sapiens) (P00748 373-615 limits assumed): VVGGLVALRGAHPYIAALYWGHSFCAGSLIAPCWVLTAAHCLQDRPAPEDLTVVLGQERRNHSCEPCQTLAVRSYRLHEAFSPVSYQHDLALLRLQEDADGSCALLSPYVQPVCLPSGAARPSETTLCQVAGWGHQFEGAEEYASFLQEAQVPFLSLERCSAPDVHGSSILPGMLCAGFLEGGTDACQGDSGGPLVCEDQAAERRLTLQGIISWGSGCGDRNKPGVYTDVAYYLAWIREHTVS
As a reminder, the inhibition is the drop in the measured response relative to a control, in per cent. On to `CC(=O)NS(=O)(=O)c1ccccc1`, for which the inhibition is 7.57%.

With `c1csc(CN2CCN(Cc3cccs3)C2c2cccs2)c1`, the inhibition was -13.3%.

For `C=CCn1cnc2scc(-c3ccccc3)c2c1=O`, the inhibition was 12.3%.

Consider `COc1ccc(NC(=O)CN(C)S(=O)(=O)c2ccccc2)cc1OC`, for which the inhibition is 19.2%.

With `N#Cc1ccc(OCCN2C(=O)NC3(CCSC3)C2=O)cc1` (stereo not drawn), the inhibition is 18.5%.

Consider `CC(C)C(=O)Nc1c(C(=O)c2ccc(F)cc2)oc2ccccc12`, for which the inhibition is -2.16%.

In the case of `Cc1ccc2cccc(O)c2[n+]1[O-]`, the inhibition was 6.81%.

`CCOC(=O)CCC(=O)OCC(=O)NC(C)C1CC2CCC1C2` (stereo not drawn): the inhibition was 20.1%.

Take `CN(C)CCOC(=O)C(c1ccccc1)C1(O)CCCC1` (stereo not drawn): the inhibition is 2.14%.

As to `Cc1nnc(SCc2cc(=O)[nH]c(N3CCN(Cc4ccccc4)CC3)n2)s1`, the inhibition was 2.33%.

For the compound `Cc1c(NC(=O)c2coc(=O)c(Br)c2)c(=O)n(-c2ccccc2)n1C`, the inhibition was -0.015%.

Regarding `COC(=O)c1cccc(NC(=O)CSc2nc(C)cc(=O)[nH]2)c1`, the inhibition was 9.59%.

For the compound `COCc1cc(C)nc(SCC(=O)Nc2cccc(C)c2)c1C#N`, the inhibition is 21.5% (active).

As for `Cc1cc(=O)n2nc(N3CCCC3C(=O)NCCCN3CC(C)CC(C)C3)sc2n1` (stereo not drawn), the inhibition was -7.38%.

On to `N#Cc1c(N)sc2c1CCN(C(=O)OCc1ccccc1)C2`, for which the inhibition is -18%.

With `COc1ccc(S(=O)(=O)N2CCCC(C(=O)Nc3ccc(NC(=O)c4ccccn4)cc3)C2)cc1` (stereo not drawn), the inhibition is 9.91%.

In the case of `CC1(C)C2CCC1(C)C(OC(=O)CCn1ccnc1)C2` (stereo not drawn), the inhibition is 3.17%.

As to `O=C(COc1ccccc1)N1CCc2ccccc2C1`, the inhibition is 9.32%.

Consider `CCC(=O)N1CCN=C1SCc1ccc(F)cc1`, for which the inhibition is 11.4%.

For the compound `CCN1CCN(c2c(Cl)cccc2NC(=O)c2ccc(Br)o2)CC1`, the inhibition was 10.2%.

Turning to `CCOC(=O)N1CCN(CC(=O)c2c(C)[nH]c3ccccc23)CC1`, the inhibition was 8.99%.

In the case of `CC(=O)Oc1ccc(C)cc1N1C(=O)c2ccc(C(=O)O)cc2C1=O`, the inhibition is 9.34%.

Take `O=C(CN1CCN(S(=O)(=O)/C=C/c2ccccc2)CC1)NC(=O)NCc1ccco1`: the inhibition was -1.11%.

Turning to `Cc1cc2ccccc2n2c(SCC(=O)N3CCN(C(=O)c4ccco4)CC3)nnc12`, the inhibition was -6.12%.

`CCCCn1c(=S)[nH]c2ncccc2c1=O`: the inhibition was 4.05%.

Consider `COC(=O)c1cc(C(=O)OC)cc(N2C(=O)CC(N3CCN(c4ccccc4)CC3)C2=O)c1` (stereo not drawn), for which the inhibition is 7.93%.

Regarding `COc1ccccc1N1CCN(C(=O)c2c(-c3c(Cl)cccc3Cl)noc2C)CC1`, the inhibition was -18.6%.

For the compound `COc1ccc(N2CC(C)Cn3c2nc2c3c(=O)n(Cc3ccccc3F)c(=O)n2C)c(OC)c1` (stereo not drawn), the inhibition was 10.8%.
